Experimental data reported in PubChem BioAssay AID1053117 (Broad Institute, 2014).
Entries with a potency or affinity are not part of this list. Activity calls are given as the source filed them.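 The calls were made as follows: active = compounds lowering cell ATP signal with a fitted half-effect dose at most twice the top valid dose; inconclusive = flat curve with 30 to 70% signal loss, or bad fit; inactive = wrong direction, flat within 30%, or weaker than limit.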

experiment: viability loss in HEK293 kidney cells – cell-based, cherry-picks, set 5, cytotoxicity control, dose response (AID 1053117); settings: HEK293T viability, CellTiter-Glo ATP luminescence, 72 h; series mostly up to 26 µM; activity change, negative = cytotoxicity: at the top concentration;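 also: more negative means greater loss of ATP signal and more cytotoxicity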

SMILES	activity change, negative = cytotoxicity
N#C[C@@H]1[C@@H](c2ccccc2C2=CCCCC2)[C@@H](CO)N1S(=O)(=O)c1ccccc1	-7.01% [at 23.5 µM] (inactive)
COc1ccccc1CC(=O)OC(C)C(=O)Nc1ccc(S(=O)(=O)N2CCCCC2)cc1 (centres undefined)	1.81% (inactive)
COc1ccc(-c2oc3ncnc(NCCCN4CCOCC4)c3c2-c2ccc(OC)cc2)cc1	-10.4% (inactive)
Cc1oc2ccc(O)cc2c1C(=O)c1ccc(Br)cc1	-12.3% (inactive)
CCCCNC(=O)Nc1nc2ccc(CC)cc2s1	-9.94% (inactive)
COc1ccc(Cl)cc1NC(=O)CSc1nc(Nc2ccccc2)nc(N2CCOCC2)n1	-15.5% (inactive)
O=C(CCNS(=O)(=O)c1cccc2nonc12)NC1CCCc2ccccc21 (centres undefined)	10.6% (inactive)
COCC(=O)Nc1ccc2c(c1)C(=O)N(C)[C@@H]1CC[C@@H](CC(=O)NCc3ccccc3Cl)O[C@@H]1CO2	-7.18% [at 23.5 µM] (inactive)
Cc1ccc(Nc2nnc(SCc3ccccc3)s2)cc1	-6.05% (inactive)
COC(=O)C[C@H]1CC[C@@H]2[C@@H](COc3ccc(NC(=O)Cc4cccs4)cc3C(=O)N2C)O1	-12.4% (inactive)
O=C(Nc1nc(-c2ccncc2)cs1)C1COc2ccccc2O1 (centres undefined)	-1.23% (inactive)
C[C@@H]1CN([C@@H](C)CO)C(=O)c2cc(NC(=O)CCCN(C)C)ccc2O[C@H]1CN(C)Cc1ccc(-c2ccccc2)cc1	-21.1% (inactive)
N#C[C@H]1[C@@H](c2ccccc2C2=CCCCC2)[C@@H](CO)N1S(=O)(=O)c1ccccc1	-16.9% [at 23.5 µM] (inactive)
C[C@@H]1CN([C@H](C)CO)C(=O)c2cccc(NC(=O)Nc3ccc(C(F)(F)F)cc3)c2O[C@H]1CN(C)C(=O)Nc1cccc2ccccc12	-15% (inactive)
CC1(C)Cc2c(C#N)c(SCC(=O)c3ccccc3)nc(N3CCOCC3)c2CS1	3.32% (inactive)
CCOC(=O)c1cnc(SCc2nc(N)nc(Nc3ccc(OC)cc3)n2)nc1N	-16.9% (inactive)
N#Cc1ccc(-c2ccc3c(c2)[C@@H]2[C@@H](CCN2S(=O)(=O)c2cccc(F)c2)[C@@H](CO)N3)cc1	-14.5% [at 23.5 µM] (inactive)

SMILES	activity change, negative = cytotoxicity
Cc1c(NC(=O)c2ccc3nsnc3c2)cccc1[N+](=O)[O-]	11.3% (inactive)
O=S(=O)(c1ccccc1F)N1CC[C@@H]2[C@H]1c1cc(-c3cccc(F)c3)ccc1N[C@@H]2CO	-2.3% (inactive)
C[C@@H]1CN([C@H](C)CO)C(=O)c2cc(-c3ccccc3)cnc2O[C@H]1CN(C)Cc1ccccc1	-6.15% (inactive)
O=c1c2cc(N3CCOCC3)ccc2[nH]c(=S)n1Cc1ccc(Cl)cc1	-22.5% (inactive)
COC(=O)C[C@H]1CC[C@H]2[C@H](COc3ccc(NC(=O)Cc4cccs4)cc3C(=O)N2C)O1	-8.78% (inactive)
CC(NC(=O)CSc1ccc(S(=O)(=O)N2CCOCC2)cn1)c1ccc(Cl)cc1Cl (centres undefined)	-20.9% (inactive)
O=C(Nc1ccccc1F)N1C[C@@H]2[C@H](c3ccccc31)[C@H](CO)N2C(=O)C1CC1	-4.96% [at 23.5 µM] (inactive)
COc1ccc(CCNC(=O)C2CCN(Cc3nc(-c4ccccc4F)oc3C)CC2)cc1OC	3.94% (inactive)
Cn1cnc(S(=O)(=O)N2CCN(c3ccccc3)CC2)c1	-2.6% (inactive)
N#Cc1ccc(-c2ccc3c(c2)[C@@H]2[C@@H](CCN2S(=O)(=O)c2ccccc2F)[C@H](CO)N3)cc1	-20.6% (inactive)
COc1cccc(S(=O)(=O)N2CC[C@@H]3[C@H]2c2cc(-c4ccc(C#N)cc4)ccc2N[C@@H]3CO)c1	-11.8% [at 23.5 µM] (inactive)
COC(=O)C[C@@H]1CC[C@@H]2[C@@H](COc3ccc(NC(=O)Cc4cccs4)cc3C(=O)N2C)O1	7.75% (inactive)
O=C(Nc1ccccc1F)N1C[C@H]2[C@@H](c3ccccc31)[C@H](CO)N2C(=O)C1CC1	-4.41% (inactive)
Cc1cccc(NC(=O)c2ccc(C3SCC(=O)N3CCc3ccccc3)cc2)c1 (centres undefined)	-18.7% (inactive)
Nc1c(C(=O)NCc2ccco2)nnn1Cc1ccccc1	-12.2% (inactive)
COCC(=O)Nc1ccc2c(c1)C(=O)N(C)[C@H]1CC[C@H](CC(=O)NCc3ccccc3Cl)O[C@H]1CO2	-4.9% (inactive)
COc1ccc([N+](=O)[O-])cc1NS(=O)(=O)c1ccc(C(=O)N2CCCC2)cc1	-10.2% (inactive)
